# PubChem BioAssay (NCATS)
# Where “and” joins values, the source holds several entries; their conditions need not be identical. Equal values may be shown once. Values without a mark were called inactive. Results filed as inconclusive are left out. Entries that show only a call come without a potency. Calls of active or inactive are those of the source. Unless noted, calls come from the whole dose curve; as a rule, active = well fitted curve in either direction with a large enough effect (not every such curve was filed as active); inconclusive = small, poorly fitted or top-dose-only effect, or another doubt; inactive = flat fitted curve, though single readings scatter.
# Tests used:
# [1] = AP1 Signaling Pathway (AID 357)
# In short: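 AP-1-bla ME-180 cells with beta-lactamase reporter under AP-1 response element, stimulated with EC50 EGF; compounds titrated, 5 hours at 37 degrees Celsius. CCF4 read at 460/530 nm ratio; positive and negative modulators judged by AC50.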
# [2] = target: Cytochrome P450 1A2 (Homo sapiens) (UniProt P05177); experiment: p450-cyp1a2 (AID 410; calls by dose curve; note: potency is the fitted concentration of half-maximal effect)
# In short: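 Human CYP1A2 (20nM) demethylated Luciferin-ME at its Km (100uM) in 100mM KPO4. After 10 min compound preincubation, NADPH regeneration ran the reaction 60 min at room temperature. Luciferin was read by luminescence, normalized to 57 uM furafylline.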
# [3] = NFAT Signaling Pathway (AID 444);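 note: carbachol stimulus at about its EC50 of 1 µM final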
# In short: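 Jurkat cells with NFAT-driven β-lactamase reporter and co-expressed M1 receptor, stimulated with carbachol (final 1 uM, ~EC50), compound titration, 5 h at 37 °C. CCF4 loaded 1 h at RT; 460/530 nm ratio gave %activity and AC50.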
# [4] = Stat Signaling Pathway (AID 446); conditions: ME-180 SIE beta-lactamase reporter, IL-6 stimulated, 5 h;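 note: ME-180 cervical cancer cells given 40 pM IL-6 alongside compound; SIE-controlled beta-lactamase reporter measured as 460/530 nm FRET emission ratio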
# In short: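 ME-180 cells carrying a SIE-driven beta-lactamase reporter are stimulated with 40 pM IL-6 for 5 h at 37C in the presence of compound. The 460/530 nm FRET substrate ratio is read after 2.5 h at RT. Data are normalised to 300 pM IL-6 and to 125 nM JAK inhibitor controls.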
# [5] = target: Glucocorticoid receptor (Homo sapiens) (UniProt P04150); experiment: GR-EFC Redistribution (AID 451; calls by dose curve; note: potency is the fitted concentration of half-maximal effect); conditions: CHO-K1 GR-EFC translocation, beta-gal luminescence, 2 h
# In short: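 CHO-K1 cells expressing nuclear EA and GR-ED fragments of b-gal; compounds titrated up to 46 uM final, 2 h at 37 C. GR nuclear translocation read as complemented b-gal luminescence after 1 h RT detection.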
# [6] = target: Mitogen-activated protein kinase 10 (Mus musculus) (UniProt Q61831); experiment: JNK3 AlphaScreen Assay (AID 530);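 note: kinase came from lysate of stimulated human HepG2 cells; signal reports phosphorylation of biotinylated GST-cJun 1-79 at Ser73 with 10 µM ATP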
# In short: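 qHTS format: compounds tested as titrations against IL-1beta/TNF-alpha-activated HepG2 lysate JNK3 with biotin-GST-cJun substrate and 10 uM ATP at room temperature. Loss of anti-phospho-cJun AlphaScreen signal indicates inhibition.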
# [7] = target: Lysosomal acid glucosylceramidase (Homo sapiens) (UniProt P04062); experiment: Glucocerebrosidase-p2 (AID 348; in the data active = potency below about 10 µM; note: potency is the fitted concentration of half-maximal effect); conditions: purified GBA, blue fluorogenic substrate, 40 min
# In short: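 Compounds titrated from 0.6 nM upwards against 0.2 nM enzyme in pH 5.9 citric acid/KH2PO4, taurocholate, tween-20; blue fluorogenic substrate 80 uM, 40 min room temperature, stopped and read Ex 365/Em 440 for AC50.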
# [8] = Cell Viability - BJ (AID 421; calls by dose curve;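 note: potency is the fitted concentration of half-maximal effect; cells exposed to compound for 40 hours at 37 °C before readout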); conditions: BJ fibroblast viability, qHTS
# In short: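 Normal human BJ foreskin fibroblasts, 1500/well in complete medium, treated 40 hr at 37 °C. Cellular ATP by CellTiter-Glo luminescence; normalized to DMSO and 100 uM tamoxifen, AC50 from Hill fit.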
# [9] = Cell Viability - Jurkat (AID 426;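 active = dose-dependent loss of cell ATP signal giving a full or clear fitted curve, ranked by lower potency value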; note: potency is the fitted concentration of half-maximal effect); conditions: qHTS
# In short: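 Jurkat (clone E6-1, human T-cell leukemia) cells, 5000/well in complete medium, were exposed to compound for 40 hr at 37 °C. Viability was read as intracellular ATP by CellTiter-Glo luminescence; AC50 came from Hill fits of concentration-response data.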
# [10] = Cell Viability - Hek293 (AID 427;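 active = compounds whose dose-response curve shows a full or clear partial loss of cell viability, called from curve shape rather than a numeric limit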;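 note: potency is the fitted concentration of half-maximal effect; cells exposed to compound for 40 hours at 37 °C before reading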); conditions: qHTS
# In short: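 HEK293 cells in complete medium were exposed to compound for 40 hr at 37 °C, then cellular ATP was read by CellTiter-Glo luminescence. Data were normalized to DMSO (basal) and 100 uM tamoxifen (100% inhibition), and AC50 came from Hill fits.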
# [11] = Cell Viability - HepG2 (AID 433; calls by dose curve;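 note: potency is the fitted concentration of half-maximal effect; potency for ATP loss meaning cytotoxicity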); conditions: qHTS
# In short: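 Read-out is luciferase-based quantitation of cellular ATP as a measure of viable HepG2 cells after 40 h treatment at 37 °C. Signal decrease is scaled between DMSO-only and 100 uM tamoxifen controls, with AC50 fitted by the Hill equation.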
# [12] = Cell Viability - MRC5 (AID 434; calls by dose curve;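 note: potency is the fitted concentration of half-maximal effect; potency reflects cytotoxicity seen as loss of intracellular ATP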); conditions: MRC5 lung fibroblast viability, qHTS
# In short: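 MRC5 normal human lung fibroblasts, 1500 cells/well, exposed to compound for 40 hr at 37 C. Cellular ATP was read by CellTiter-Glo luminescence; data normalized to DMSO and 100 uM tamoxifen, with AC50 from Hill fits.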
# [13] = Cell Viability - SK-N-SH (AID 435; calls by dose curve;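 note: potency is the fitted concentration of half-maximal effect; compound exposure lasted 40 h at 37 °C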); conditions: SK-N-SH neuroblastoma cell viability qHTS
# In short: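 Luminescent ATP signal served as the viability read-out after 40 hours of compound treatment of human neuroblastoma SK-N-SH cells. Concentration-response data, scaled between DMSO and 100 uM tamoxifen, gave AC50 values by standard Hill modeling.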
# [14] = Cell Viability - N2a (AID 540; active = well fitted curve in the direction sought with a large enough effect; an effect the other way counts as inactive or inconclusive; note: nearly all actives have a fitted effect of over 45% in size); conditions: N2a mouse neuroblastoma cell viability; activity change, negative = cytotoxicity: at 92.2 µM (top of the series)
# In short: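 Mouse neuroblastoma N2a cells (1500/well) were preincubated 5 hr at 37 °C, then exposed to compounds for 40 hr at 37 °C in complete medium. Viability was read as intracellular ATP by CellTiter-Glo luminescence; AC50 from Hill fits.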
# [15] = Cell Viability - NIH 3T3 (AID 541; active = well fitted curve in the direction sought with a large enough effect; an effect the other way counts as inactive or inconclusive; note: nearly all actives have a fitted effect of over 25% in size); conditions: NIH 3T3 cell viability, qHTS; at 92.2 µM (top of the series)
# In short: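 NIH 3T3 mouse embryo fibroblasts (1000 cells/well) were plated in complete medium and treated with compound for 40 hr at 37 °C. Viability was read as intracellular ATP by CellTiter-Glo luminescence; AC50 values came from Hill-equation fits of concentration-response data.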
# [16] = Cell Viability - HUV-EC-C (AID 542; active = well fitted curve in the direction sought with a large enough effect; an effect the other way counts as inactive or inconclusive; note: nearly all actives have a fitted effect of over 35% in size)
# In short: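 HUV-EC-C normal human vascular endothelial cells, 1000 cells/well, pre-incubated 5 hr at 37 °C, then exposed to compounds for 40 hr at 37 °C in complete medium. Viability measured as intracellular ATP by CellTiter-Glo luminescence; AC50 from Hill fits.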
# [17] = Cell Viability - H-4-II-E (AID 543; active = well fitted curve in the direction sought with a large enough effect; an effect the other way counts as inactive or inconclusive; note: nearly all actives have a fitted effect of over 35% in size)
# In short: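 Rat hepatoma H-4-II-E cells (1500/well) were plated, incubated 5 hr at 37 °C, then exposed to compounds for 40 hr at 37 °C. Cellular ATP was read by CellTiter-Glo luminescence; AC50 came from Hill-equation fits of concentration-response data.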
# [18] = Cell Viability - SH-SY5Y (AID 544; active = well fitted curve in the direction sought with a large enough effect; an effect the other way counts as inactive or inconclusive; note: nearly all actives have a fitted effect of over 55% in size); conditions: SH-SY5Y neuroblastoma cell viability; viability change, negative = cytotoxic: at 92.2 µM (top of the series)
# In short: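 Human neuroblastoma SH-SY5Y cells (1500/well) in complete medium were exposed to compounds for 40 hr at 37 °C; intracellular ATP was then quantified by CellTiter-Glo luminescence after 20 min at room temperature. AC50 came from Hill-equation concentration-response fits.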
# [19] = Cell Viability - Renal Proximal Tubule (AID 545; active = well fitted curve in the direction sought with a large enough effect; an effect the other way counts as inactive or inconclusive; note: nearly all actives have a fitted effect of over 40% in size); conditions: renal proximal tubule cells viability, primary cells of rat origin; activity change, negative = cytotoxicity: at 91.7 µM (top of the series)
# In short: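 Luminescent ATP signal (CellTiter-Glo) served as the viability read-out after 40 hr compound exposure of freshly isolated rat proximal tubule cells at 37 °C. Concentration-dependent ATP loss was fitted with the Hill equation to give AC50.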
# [20] = Cell Viability - Mesenchymal (AID 546; active = well fitted curve in the direction sought with a large enough effect; an effect the other way counts as inactive or inconclusive;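 note: cells exposed to compound for 40 hours before reading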); conditions: mesenchymal cells viability, qHTS; activity change, negative = cytotoxicity: at 91.7 µM (top of the series)
# In short: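 Human kidney mesenchymal cells from normal renal glomeruli, 1000 cells/well, rested 5 hr at 37 °C, then treated 40 hr at 37 °C in complete medium. Cellular ATP read by CellTiter-Glo luminescence; AC50 from Hill-equation fits.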
# Glucocorticoid receptor (Homo sapiens), sequence (P04150 whole entry, looked up, the tested form may be a part): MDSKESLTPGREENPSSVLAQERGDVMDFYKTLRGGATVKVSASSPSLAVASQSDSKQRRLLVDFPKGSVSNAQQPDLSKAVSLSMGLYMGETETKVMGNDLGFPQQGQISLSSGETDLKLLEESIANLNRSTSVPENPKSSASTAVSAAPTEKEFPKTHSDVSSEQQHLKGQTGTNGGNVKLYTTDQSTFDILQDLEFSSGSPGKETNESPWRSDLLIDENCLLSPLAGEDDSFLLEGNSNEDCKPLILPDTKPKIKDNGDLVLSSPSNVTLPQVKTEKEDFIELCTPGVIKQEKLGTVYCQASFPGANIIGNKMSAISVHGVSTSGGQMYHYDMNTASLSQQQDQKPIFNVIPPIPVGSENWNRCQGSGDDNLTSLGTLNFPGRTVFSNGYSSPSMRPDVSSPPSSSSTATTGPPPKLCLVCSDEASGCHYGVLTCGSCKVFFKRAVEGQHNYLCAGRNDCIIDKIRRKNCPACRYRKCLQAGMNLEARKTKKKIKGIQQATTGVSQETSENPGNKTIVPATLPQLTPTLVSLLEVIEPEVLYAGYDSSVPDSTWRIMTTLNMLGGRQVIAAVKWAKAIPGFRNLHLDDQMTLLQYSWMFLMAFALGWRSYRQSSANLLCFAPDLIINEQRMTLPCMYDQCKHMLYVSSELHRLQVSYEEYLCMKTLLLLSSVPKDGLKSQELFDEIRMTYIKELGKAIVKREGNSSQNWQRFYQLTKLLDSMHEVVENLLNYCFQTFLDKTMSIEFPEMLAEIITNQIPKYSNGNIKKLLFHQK
# Cytochrome P450 1A2 (Homo sapiens), sequence (P05177 whole entry, looked up): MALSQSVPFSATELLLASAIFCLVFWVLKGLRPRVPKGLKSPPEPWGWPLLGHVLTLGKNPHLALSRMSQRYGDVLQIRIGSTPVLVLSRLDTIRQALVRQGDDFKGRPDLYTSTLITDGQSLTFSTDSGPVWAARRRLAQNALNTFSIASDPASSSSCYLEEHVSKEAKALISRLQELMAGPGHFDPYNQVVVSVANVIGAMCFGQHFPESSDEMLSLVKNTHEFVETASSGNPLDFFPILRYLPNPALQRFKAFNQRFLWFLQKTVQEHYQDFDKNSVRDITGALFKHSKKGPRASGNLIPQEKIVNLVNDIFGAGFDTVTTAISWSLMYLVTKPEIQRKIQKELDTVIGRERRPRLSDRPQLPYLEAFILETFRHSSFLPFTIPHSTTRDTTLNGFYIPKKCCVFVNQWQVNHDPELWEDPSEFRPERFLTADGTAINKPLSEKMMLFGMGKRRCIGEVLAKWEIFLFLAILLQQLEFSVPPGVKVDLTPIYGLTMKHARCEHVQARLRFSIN
# Lysosomal acid glucosylceramidase (Homo sapiens), sequence (P04062 whole entry, looked up): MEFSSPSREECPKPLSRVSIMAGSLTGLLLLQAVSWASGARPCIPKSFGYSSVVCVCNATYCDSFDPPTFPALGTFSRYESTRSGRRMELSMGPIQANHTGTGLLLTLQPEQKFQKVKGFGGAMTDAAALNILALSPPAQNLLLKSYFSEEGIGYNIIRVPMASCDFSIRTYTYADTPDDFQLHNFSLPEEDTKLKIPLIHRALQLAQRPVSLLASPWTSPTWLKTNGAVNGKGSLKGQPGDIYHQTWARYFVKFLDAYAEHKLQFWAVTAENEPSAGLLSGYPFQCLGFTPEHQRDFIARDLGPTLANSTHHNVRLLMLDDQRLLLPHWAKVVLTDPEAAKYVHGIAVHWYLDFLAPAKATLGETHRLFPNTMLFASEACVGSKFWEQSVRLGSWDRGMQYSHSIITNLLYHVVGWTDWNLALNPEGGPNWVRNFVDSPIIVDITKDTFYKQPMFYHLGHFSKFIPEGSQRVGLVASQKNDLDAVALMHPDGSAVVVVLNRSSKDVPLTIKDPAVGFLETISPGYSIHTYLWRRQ
structure (smiles),measurement,setting,value
O=C1NCC2(CCN(CCc3ccccc3)CC2)O1,outcome,[1],inactive
same,Potency,[2],inactive
same,outcome,[3],inactive
same,"activity, negative = inhibition",[4]; at 17.2 µM (top of the series),8.61%
same,"activity, negative = inhibition",[4]; at 38 µM (top of the series),4.62%
same,Potency,[5],> 46 µM and > 20.6 µM
same,outcome,[6],inactive
CCN(CC)CCOC(=O)c1ccc(N)cc1,outcome,[1],inactive
same,Potency,[2],inactive
same,"activity, negative = inhibition",[4]; at 17.2 µM (top of the series),13%
same,"activity, negative = inhibition",[4]; at 38 µM (top of the series),-13.6%
same,outcome,[6],inactive
c1cc(-c2sc(-c3ccncc3)c(-c3ccncc3)c2-c2ccncc2)ccn1,Potency,[7],> 11.4 µM
same,outcome,[1],inactive
same,Potency,[2],3.16 µM (active)
same,outcome,[3],inactive
same,"activity, negative = inhibition",[4]; at 7.69 µM (top of the series),7.72%
same,Potency,[5],> 9.22 µM
same,"activity change, negative = inhibition",[6],-6.48% [at 11.4 µM]
CC(=O)N[C@@H](CS)C(=O)O,outcome,[1],inactive
same,outcome,[3],inactive
same,"activity, negative = inhibition",[4]; at 17.2 µM (top of the series),3.22%
CCCNC(=O)NS(=O)(=O)c1ccc(Cl)cc1,outcome,[1],inactive
same,Potency,[2],inactive
same,Potency,[8],> 92 µM
same,Potency,[9],> 92 µM
same,Potency,[10],> 92 µM
same,Potency,[11],> 92 µM
same,Potency,[12],> 92 µM
same,Potency,[13],> 92 µM
same,outcome,[3],inactive
same,"activity, negative = inhibition",[4]; at 17.2 µM (top of the series),-8.89% and -0.985%
same,"activity, negative = inhibition",[4]; at 38 µM (top of the series),-1.14%
same,Potency,[5],> 46 µM and > 20.6 µM
same,outcome,[6],inactive
same,Potency,[14],inactive
same,"activity change, negative = cytotoxicity",[15],4.29%
same,Potency,[16],inactive
same,Potency,[17],inactive
same,Potency,[18],inactive
same,Potency,[19],inactive
same,Potency,[20],inactive
CCN1CCC[C@H]1CNC(=O)c1cc(S(N)(=O)=O)ccc1OC,outcome,[1],inactive
same,Potency,[2],inactive
same,outcome,[3],inactive
same,"activity, negative = inhibition",[4]; at 17.2 µM (top of the series),8.96%
same,Potency,[5],> 20.6 µM and > 46 µM
same,outcome,[6],inactive
O=C1NC(=O)C(c2ccccc2)(c2ccccc2)N1,outcome,[1],inactive
same,Potency,[2],inactive
same,Potency,[8],> 92 µM
same,Potency,[9],> 92 µM
same,Potency,[10],> 92 µM
same,Potency,[11],> 92 µM
same,Potency,[12],> 92 µM
same,Potency,[13],> 92 µM
same,outcome,[3],inactive
same,"activity, negative = inhibition",[4]; at 17.2 µM (top of the series),-0.146%
same,"activity, negative = inhibition",[4]; at 38 µM (top of the series),-3.08%
same,Potency,[5],> 46 µM
same,outcome,[6],inactive
same,Potency,[14],inactive
same,"activity change, negative = cytotoxicity",[15],-17.5%
same,Potency,[16],inactive
same,Potency,[17],inactive
same,Potency,[18],inactive
same,Potency,[19],inactive
same,Potency,[20],inactive
CC(C)NCC(O)COc1cccc2[nH]ccc12 (centres undefined),outcome,[1],inactive
same,outcome,[3],inactive
same,"activity, negative = inhibition",[4]; at 17.2 µM (top of the series),24.1%
O=c1c(-c2ccc(O)cc2)coc2cc(O)ccc12,outcome,[1],inactive
same,Potency,[2],15.8 µM (active)
same,Potency,[8],> 92 µM
same,Potency,[9],> 92 µM
same,Potency,[10],> 92 µM
same,Potency,[11],> 92 µM
same,Potency,[12],> 92 µM
same,Potency,[13],> 92 µM
same,outcome,[3],inactive
same,"activity, negative = inhibition",[4]; at 38 µM (top of the series),-22%
same,Potency,[5],> 46 µM
same,outcome,[6],inactive
same,Potency,[14],inactive
same,Potency,[16],inactive
same,Potency,[18],inactive
same,Potency,[19],inactive
same,Potency,[20],inactive
COCCCCC(=NOCCN)c1ccc(C(F)(F)F)cc1,outcome,[1],inactive
same,Potency,[2],158 nM (active) and 39.8 nM (active) and 15.8 nM (active)
same,outcome,[3],inactive
same,"activity, negative = inhibition",[4]; at 17.2 µM (top of the series),-3.51%
same,"activity, negative = inhibition",[4]; at 38 µM (top of the series),-10.7%
same,Potency,[5],> 46 µM and > 20.6 µM
